Source: PubChem BioAssay (National Center for Advancing Translational Sciences (NCATS))
Shown are actives, neighbours in structure and some others; about 13% of the full set was active somewhere.
Marburg entry inh: qHTS for inhibitors of binding or entry into cells for Marburg Virus; Marburg virus pseudotyped entry inhibition, cell reporter; Potency, µM (doses to about 37.8 µM), hits mostly inhibitors; 300,000 tested, 1.8% active; AID 540276, 2011; calls by dose curve; tested in HEK293 cells
CHX counter: Cycloheximide Counterscreen for Small Molecule Inhibitors of Shiga Toxin. max response, %. AID 2314, 2010. cell reporter, cycloheximide protein synthesis inhibition counterscreen. 300,000 tested, 12% active; in the data active = max response mostly above about 13%, no sharp cut-off; inactive = mostly below about 14%; note: read at 38.3 µM for the half of the compounds with a filed dose
Shiga toxin inh: A qHTS for Small Molecule Inhibitors of Shiga Toxin. Vero cells, Shiga toxin protein synthesis inhibition reporter. inhibition, % at 38.7 µM. 290,000 tested, 9.2% active. AID 2315, 2010; in the data active = inhibition mostly above about 28%, no sharp cut-off; inactive = mostly below about 43%
HCV inhibitor: qHTS Assay for Inhibitors of Hepatitis C Virus (HCV). Huh7.5.1 HCVcc-Cre infection, luciferase reporter, 44 h. Potency, µM (highest dose often 41.8 µM), actives largely listed as inhibitors. 340,000 tested, 3.4% active. AID 651820, 2012; active = well fitted inhibition curve with a large enough effect; inconclusive = small, poorly fitted or top-dose-only effect, or another doubt; inactive = no such curve, though single readings can be large or run the other way
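Compounds are dispensed onto cells plated 4 h earlier at 1,000 per well, with HCVcc-Cre virus (about 0.5 moi) added next. Following 44 h of culture, luminescent signal is measured for 15 sec after 15 min with substrate at room temperature.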
LASV entry inh: qHTS for Inhibitors of binding or entry into cells for Lassa Virus | Lassa virus pseudotype entry inhibition, cell reporter | Potency, µM (series often up to 37.9 µM), usual class: inhibitors | 300,000 tested, 1.2% active; calls by dose curve; tested in HEK293 cells; note: nearly all actives have a fitted effect of over 50% in size
FMDV antiviral: High Throughput Screening for Foot and Mouth Disease Virus Antivirals; FMDV antiviral cell-based qHTS; Potency, µM (titrated, usually from 57.9 µM), usual class: inhibitors; 410,000 tested, 1.2% active; calls by dose curve; tested in HEK293T cells; note: read-out not given here; nearly all actives have a fitted effect of over 45% in size
Each line names hits and unclear results; the compound was inactive in the other large screens.

O=C(NCc1ccc(F)cc1)c1cc2ccccn2n1	CHX counter 24.3
Cc1ccc(-c2cc(C(=O)NCc3ccccn3)c3ccccc3n2)cc1	Marburg entry inh inconclusive, CHX counter 30, HCV inhibitor inconclusive, LASV entry inh inconclusive
O=C(Nc1nc2c(s1)CCCC2)c1cc2n(n1)C(C(F)(F)F)CC(C1CC1)N2 (configuration not stated)	Marburg entry inh inconclusive, CHX counter 19, LASV entry inh inconclusive
O=c1o[nH]c(-c2ccccc2)c1C=Nc1ccc(Cl)cc1	none
COc1ccccc1C(=O)N/C(=C\c1cn(C)c2ccccc12)C(=O)NCCCn1ccnc1	none
CCN(CC(=O)Nc1ccc(C(C)=O)cc1)CC(=O)Nc1ccccc1C(F)(F)F	none
COCCCn1cnc2c(c1=O)c1nc3ccccc3nc1n2-c1ccccc1	none
Clc1cccc(CON/C=N/c2ncnc3sccc23)c1	HCV inhibitor inconclusive, FMDV antiviral inconclusive
CCN(CC(=O)Nc1ccccc1SC)Cc1nc2ccccc2c(=O)[nH]1	HCV inhibitor 11.2µM
COc1ccc(S(=O)(=O)N=Nc2c(O)[nH]c3ccccc23)cc1	none
Fc1ccc(CNc2nc(-c3ccc(Cl)cc3)cc(C(F)(F)F)n2)cc1	none (no result: CHX counter, Shiga toxin inh, HCV inhibitor)
C/C(=N\NC(=O)c1ccc(C)cc1C)c1ccc2c(c1)Nc1ccccc1S2	CHX counter 29.7, Shiga toxin inh 39.8, HCV inhibitor 3.55µM, LASV entry inh inconclusive, FMDV antiviral inconclusive
CC(C)(C)OC(=O)NCCCCCNC(=O)c1nc[nH]c1C(=O)NCc1ccc(CNC(=O)OC(C)(C)C)cc1	HCV inhibitor 8.9µM, FMDV antiviral 16µM (no result: Marburg entry inh, CHX counter, Shiga toxin inh, LASV entry inh)
COc1ccc2nc(/C=N/NC(=O)CCCCCNC(=O)OC(C)(C)C)ccc2c1	Marburg entry inh inconclusive, CHX counter 40.7, HCV inhibitor inconclusive
O=[N+]([O-])c1c(NCCCO)cc(SCc2ccco2)c2nonc12	HCV inhibitor inconclusive
O=C(CN1CCOCC1)Nc1nc(-c2ccc(Cl)cc2)cs1	Marburg entry inh inconclusive, HCV inhibitor 22µM, LASV entry inh 7.1µM, FMDV antiviral inconclusive
Cc1ccc(CNCc2cccnc2)s1	FMDV antiviral inconclusive (no result: Marburg entry inh, LASV entry inh)
CCn1c(SCc2ccc(OC)c(F)c2)nc2ccccc2c1=O	Marburg entry inh inconclusive
Cc1ccc(N2CCN(C(=O)C3CCC(=O)N(Cc4ccc(Cl)cc4)C3)CC2)c(C)c1 (configuration not stated)	HCV inhibitor 11µM, LASV entry inh inconclusive, FMDV antiviral inconclusive
c1ccc(-n2nnc(-c3cccnc3)n2)cc1	CHX counter 41, Shiga toxin inh 44 (no result: Marburg entry inh, LASV entry inh)
Cc1ccc(-n2nc3c(N4CCC(C(=O)NCCc5cccs5)CC4)nnc(C)c3c2C)cc1	HCV inhibitor inconclusive, FMDV antiviral 25µM (no result: Marburg entry inh, LASV entry inh)
CC(=O)c1cccc(NC(=O)c2ccc(C)c(S(=O)(=O)N3CCOCC3)c2)c1	none (no result: LASV entry inh)
CCCN(c1ccc(C(=O)OC)cc1)S(=O)(=O)c1ccccc1	none
Cc1ccc(-c2noc(CCC(=O)Nc3ccc(C)cn3)n2)cc1	none
COc1ccc(-c2csc(NC(=O)COc3ccc(N(C)S(=O)(=O)c4ccc(C)cc4)cc3)n2)cc1	Marburg entry inh inconclusive, HCV inhibitor inconclusive, FMDV antiviral inconclusive
COc1ccc(NC(=O)C2Cc3c(-c4ccccc4)ccnc3O2)cc1OC (configuration not stated)	FMDV antiviral 35.5µM (no result: Marburg entry inh, CHX counter, Shiga toxin inh, HCV inhibitor, LASV entry inh)
COc1ccc(-n2c(C)nn(C)c2=O)cc1	none
Cc1[nH]c2ccccc2c1C(=O)CNc1nccs1	HCV inhibitor 22µM
COc1ccc(C/C(C)=N/NC(=O)c2ccc(Cl)cc2)cc1	CHX counter 14.4, Shiga toxin inh 36.9
CNc1sc(C(=O)c2cccs2)c(N)c1-c1nc2ccccc2s1	CHX counter 40, Shiga toxin inh 176, HCV inhibitor inconclusive, LASV entry inh inconclusive
CCCOc1ccc(OC(=O)Cc2ccc(OC)c(S(=O)(=O)N3CCOCC3)c2)cc1	HCV inhibitor inconclusive (no result: CHX counter, Shiga toxin inh)
O=C(Nc1n[nH]c(C2CCCCC2)n1)C1CCCCC1	none (no result: FMDV antiviral)
Cc1cc(C)c(C(=O)/C=C/c2ccco2)c(=O)[nH]1	none
O=C(NCC1CCCO1)c1ccccc1 (configuration not stated)	Marburg entry inh inconclusive
COc1cc(/C=C2/CCc3ccccc3C2=O)cc(OC)c1OC	Marburg entry inh 11.2µM, HCV inhibitor inconclusive, LASV entry inh inconclusive, FMDV antiviral inconclusive
COc1ccc(/C=C/C(=O)NCCCc2ccccc2)cc1	none
O=C1/C(=C/c2cccnc2)Oc2cc(OS(=O)(=O)c3ccccc3)ccc21	Marburg entry inh inconclusive, HCV inhibitor inconclusive, FMDV antiviral inconclusive
O=C(CSc1nnc(-c2ccc3c(c2)OCO3)o1)Oc1ccccc1	none (no result: CHX counter, Shiga toxin inh, HCV inhibitor)
O=C1C2C3C=CC(C3)C2C(=O)N1c1cccc(-c2nc3ccccc3o2)c1 (configuration not stated)	none
Fc1ccc(-c2ncn(C3CCNCC3)c2-c2ccnc(Oc3ccc4c(c3)OCO4)n2)cc1	LASV entry inh 13µM (no result: Marburg entry inh, CHX counter, Shiga toxin inh, HCV inhibitor, FMDV antiviral)
CC(C)Oc1ccc(CCNC(=O)C2CCC(=O)N(C3CCCCCC3)C2)cc1 (configuration not stated)	none (no result: Marburg entry inh, LASV entry inh)
CCc1nc(SCc2ccccc2)n[nH]1	CHX counter 25, Shiga toxin inh 58, LASV entry inh inconclusive
O=C(COC(=O)c1ccccc1[N+](=O)[O-])c1ccc(C2CCCCC2)cc1	Marburg entry inh inconclusive, CHX counter 60, Shiga toxin inh 71, FMDV antiviral 11µM
O=C(Nc1ccc2c(c1)OCO2)Oc1ccccc1	CHX counter 38, Shiga toxin inh 76
c1coc(-c2nnc(-c3ccc4c(c3)OCO4)o2)c1	CHX counter 22, Shiga toxin inh 52 (no result: Marburg entry inh, HCV inhibitor, LASV entry inh, FMDV antiviral)
O=C(COC(=O)c1ccc[nH]c1=O)NC1CCCCCCC1	none
Brc1ccc(-c2nnc(-c3ccc4c(c3)OCO4)o2)o1	CHX counter 35, Shiga toxin inh 111
CCCc1ccc(-c2ccc(/C=C/C(=O)O)cc2)nc1	Marburg entry inh 0.23µM, Shiga toxin inh 61, LASV entry inh 0.46µM
CCCCOC(=O)c1ccc(Nc2ncnc3nc[nH]c23)cc1	none
c1ccc(-c2nc(N3CCN(c4ccccc4)CC3)nc(-n3ccnc3)n2)cc1	Marburg entry inh inconclusive, HCV inhibitor inconclusive, LASV entry inh inconclusive
COc1cccc(-c2ccc(NC(=O)C3CCCN(Cc4ccccn4)C3)cc2)c1 (configuration not stated)	none (no result: Marburg entry inh, CHX counter, Shiga toxin inh, HCV inhibitor, LASV entry inh)
CC(=O)c1ccc2c(c1)Nc1ccccc1S2	HCV inhibitor inconclusive
COC(=O)c1cccc(CSc2nnc(C)s2)c1	CHX counter 23, Shiga toxin inh 97, LASV entry inh inconclusive
Cn1nc(-c2ccccc2)c(CO)c1Oc1ccc(F)cc1	Marburg entry inh inconclusive, CHX counter 18
O=C(c1ccc(Cl)cc1)N1CCC(N2CCC(C(=O)N3CCOCC3)CC2)CC1	none
Cc1cc(C)c2nc(C)cc(N/N=C/c3ccc(O)cc3)c2c1	Marburg entry inh inconclusive, HCV inhibitor 11µM, LASV entry inh inconclusive
COc1cccc(CN2CC(C(=O)NCCCc3ccc(C)cc3)CCC2=O)c1 (configuration not stated)	CHX counter 19 (no result: Marburg entry inh, LASV entry inh)
